Assay outcomes: PubChem BioAssay, National Center for Advancing Translational Sciences (NCATS)
A selection: hits, their analogues and other compounds. The true share with any hit is near 2.6%.
AmpC det inh: Promiscuous and Specific Inhibitors of AmpC Beta-Lactamase (assay with detergent) | P00811 | purified AmpC, nitrocefin hydrolysis with detergent | Potency, µM (top dose mostly 28.7 µM) | hit rate 0.09% among 71,000; active = well fitted curve in the direction sought with a large enough effect; inconclusive = small, poorly fitted or top-dose-only effect
Target sequence (P00811 whole entry, looked up): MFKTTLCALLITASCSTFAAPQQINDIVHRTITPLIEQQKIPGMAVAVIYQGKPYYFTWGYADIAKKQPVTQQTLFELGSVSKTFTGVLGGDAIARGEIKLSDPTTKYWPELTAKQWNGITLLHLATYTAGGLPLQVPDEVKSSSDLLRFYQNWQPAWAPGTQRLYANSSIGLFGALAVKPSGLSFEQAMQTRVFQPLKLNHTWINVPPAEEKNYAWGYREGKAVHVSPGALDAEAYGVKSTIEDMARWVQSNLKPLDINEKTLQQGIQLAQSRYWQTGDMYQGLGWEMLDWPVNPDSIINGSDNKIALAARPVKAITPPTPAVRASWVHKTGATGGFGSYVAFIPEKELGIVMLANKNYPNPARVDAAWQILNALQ
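E. coli AmpC (5.3 nM) in 20 mM phosphate pH 7.0 with 0.01% Triton X-100, preincubated 15 min RT with compound; nitrocefin (2 uL of 800 uM stock) hydrolysis followed by 480 nm absorbance every 20 s over 4 min.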
AmpC nodet inh: Promiscuous and Specific Inhibitors of AmpC Beta-Lactamase (assay without detergent); hit rate 1.8% among 71,000; AmpC nitrocefin hydrolysis, absorbance 480 nm, no detergent; P00811; AID 585, 2007; Potency, µM (series often up to 28.7 µM)
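AmpC, 20 mM phosphate pH 7.0; 15 min cpd preinc, RT; start with nitrocefin (800 uM stock); A480 kinetic read, 20 s intervals, 4 min. No-enzyme wells = negative control.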
Anthrax LT inh: qHTS Assay for Anthrax Lethal Toxin Internalization | Cells, anthrax lethal toxin internalization, FRET ratio (460/530) | Potency, µM (highest dose often 40 µM), most hits filed as inhibitors | hit rate 0.67% among 70,000 | AID 912, 2007; note: nearly all actives have a fitted effect of over 50% in size
SmPrx2 inh: Schistosoma Mansoni Peroxiredoxins (Prx2); hit rate 0.07% among 65,000; Potency, µM; S. mansoni Prx2 activity coupled to TGR/GSH (TGR is thioredoxin glutathione reductase), NADPH fluorescence loss, qHTS; Schistosoma mansoni peroxiredoxin 2 (Prx2)
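Coupled assay in which S. mansoni TGR passes NADPH reducing equivalents via glutathione to Prx2, which reduces H2O2. Compounds were preincubated 15 min at room temperature with 25 nM TGR/50 nM Prx2 mix. Kinetic NADPH fluorescence loss (ex 365/em 450 nm) was monitored.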
Of the large screens only hits and unclear results are named; the others gave an inactive call; [ ] = another dose, or the depositor's remark. Unless noted, calls come from the whole dose curve.

Oc1ccc(CNc2ccccc2)c2cccnc12	AmpC nodet inh 13µM[single pt active], SmPrx2 inh 15
C#CCCCO/N=C1/C[C@@H](O)[C@@H](O)[C@@H]2[C@@H]3C(=O)N(c4cccc(Oc5ccccc5)c4)C(=O)[C@H]3CC[C@@H]12	none (no result: AmpC det inh, AmpC nodet inh, SmPrx2 inh)
COc1ccc(-c2noc(-c3cc(C)cc(C)c3)n2)cc1OC	AmpC nodet inh 1.3µM[single pt active]
Oc1cccc2ccc(SSc3ccc4cccc(O)c4n3)nc12	none
COc1ccc(OC)c(NC(=O)Nc2nnc(N3CCC(C)CC3)s2)c1	AmpC nodet inh 4µM[single pt active], Anthrax LT inh inconclusive
C=C(C)[C@H]1[C@H]2OC(=O)[C@@H]1[C@]1(O)C[C@H]3O[C@]34C(=O)O[C@H]2[C@]14C	none
CCN(CC)CCO[C@H]1CC[C@@]2(C)C(=CC[C@@H]3[C@H]2CC[C@]2(C)C(=O)CC[C@H]32)C1	Anthrax LT inh 25µM
COc1ccc(Cn2c(=O)[nH]c3cc(C(=O)NCCCN4CCCCC4)ccc3c2=O)cc1	none
Cc1cc2n(n1)C(c1ccsc1)Nc1ccccc1-2 (configuration not stated)	none
Cc1ccc(C(=O)O[C@@H](C(=O)O)[C@@H](OC(=O)c2ccc(C)cc2)C(=O)O)cc1 (tested in a mixture with another compound)	none
O=C(C1CCCN(S(=O)(=O)c2cccnc2)C1)N1CCN(c2ccccn2)CC1 (configuration not stated)	AmpC nodet inh 4µM[single pt active], Anthrax LT inh inconclusive
O=[As](O)(O)c1ccc(Cc2ccc([As](=O)(O)O)cc2)cc1	Anthrax LT inh inconclusive, SmPrx2 inh 0.17
CC(O)CCCCCCC/C=C/C=C/C(N)=O (configuration not stated)	none (no result: AmpC det inh, AmpC nodet inh, SmPrx2 inh)
Cn1c(=O)oc2cc(S(=O)(=O)N3CCC(C(=O)NCC4COc5ccccc5O4)CC3)ccc21 (configuration not stated)	AmpC nodet inh 3.98µM[single pt active]
O=c1[nH]c2[nH]c(=S)[nH]c(=S)c2[nH]1	none
CCOC(=O)CCc1c(C)nc2cc(-c3ccccc3OC)[nH]n2c1=O	AmpC nodet inh 4µM[single pt active]
CCOC(=O)c1sc(NC(=O)CSc2nnc(-c3ccco3)n2CC)c(C(=O)OCC)c1C	Anthrax LT inh 10µM
CCOC(=O)c1c(NC(=O)c2ccc(Br)o2)sc(C)c1CC	Anthrax LT inh 5µM (no result: SmPrx2 inh)
Cn1c(=O)oc2cc(S(=O)(=O)N3CCCC(C(=O)N4CCc5ccccc5C4)C3)ccc21 (configuration not stated)	Anthrax LT inh inconclusive
CCN(CC)[C@@H](C)C(=O)N1c2ccccc2Sc2ccccc21	Anthrax LT inh inconclusive
CCOC(=O)C1Cn2c(nc3c(c2=O)C(C)(C)Cc2ccccc2-3)S1 (configuration not stated)	Anthrax LT inh 10µM (no result: SmPrx2 inh)
CC(C)S	none (no result: SmPrx2 inh)
O=c1cc(-c2ccccc2)oc2cc(O[C@H]3O[C@H](CO)[C@@H](O)[C@H](O)[C@@H]3O)c(O)c(O)c12	Anthrax LT inh inconclusive
CC(C)N(Cc1nc(-c2ccc(Cl)cc2)no1)C(=O)CCC1CCCC1	AmpC nodet inh 4µM[single pt active], Anthrax LT inh inconclusive
COc1cc(-c2nc(-c3cccc(C)c3)no2)cc(OC)c1OC	Anthrax LT inh inconclusive (no result: SmPrx2 inh)
Cc1cc(C)n2nc(SCC(=O)Nc3c(C)nn(-c4ccccc4)c3C)nc2n1	none
CCOC(=O)c1ccc(NC(=O)c2ccc(C)c(S(=O)(=O)N3CCOCC3)c2)cc1	Anthrax LT inh 13µM, SmPrx2 inh inconclusive
CCOC(=O)N1CCN(c2c(NCCCN(CC)c3cccc(C)c3)c(=O)c2=O)CC1	none
[CH3][Hg][Cl]	Anthrax LT inh inconclusive (no result: SmPrx2 inh)
N#Cc1cc2ccccc2nc1SCC(=O)Nc1ccc(S(=O)(=O)N2CCCC2)cc1	AmpC nodet inh 5µM
CCC(C)N1CC23C=CC(O2)C(C(=O)OC)C3C1=O (configuration not stated)	AmpC nodet inh 4µM[single pt active]
CCC1CCCCN1CCCNC(=O)CC1Oc2ccccc2NC1=O (configuration not stated)	AmpC nodet inh 4µM[single pt active]
COc1cccc2c1[C@@H]1CN(CCCCn3c(=O)[nH]c4c(sc5ncc(-c6ccccc6)nc54)c3=O)C[C@H]1CO2	Anthrax LT inh 25.1µM
CCN1CCN(CCNC(=O)C2CCN(Cc3nc(-c4ccc(Cl)cc4)oc3C)CC2)CC1	AmpC nodet inh 4µM[single pt active], Anthrax LT inh inconclusive
Cc1ccc(N=Nc2c(O)ccc3cc(S(=O)(=O)O)ccc23)cc1	none
COc1ccc(S(=O)(=O)Cc2ccc(C(=O)NCCc3ccc(S(N)(=O)=O)cc3)o2)cc1	none
O=C(Nc1ccccc1)c1ccc2nc(-c3ccco3)c(-c3ccco3)nc2c1	Anthrax LT inh inconclusive
N[C@@H](C(=O)O)[C@@H]1C[C@H]1C(=O)O	none
CCn1cc(C(=O)NCc2ccc3c(c2)OCO3)c(=O)c2cc(S(=O)(=O)N3CCOCC3)ccc21	Anthrax LT inh inconclusive
O=c1cc(N2CCc3ccccc3C2)[nH]c(=O)n1-c1ccc(Br)cc1	AmpC nodet inh 16µM[single pt active]
c1cc(CCN2CCCCC2)ccn1	none
CC(C)CC(C(=O)Nc1oc(-c2ccco2)c(-c2ccco2)c1C#N)N1C(=O)c2ccccc2C1=O (configuration not stated)	AmpC nodet inh 5.01µM, Anthrax LT inh inconclusive
N#CCCSC(=S)[C@H]1CCCC1=N	none
c1ccc(CCCN2CCN(CCOC(c3ccccc3)c3ccccc3)CC2)cc1	Anthrax LT inh 25µM
CCn1cc(C(=O)NCC2CCCO2)c(=O)c2cc(S(=O)(=O)N(C)C)ccc21 (configuration not stated)	AmpC nodet inh 4µM[single pt active]
